Cycloheximide cs – counter-screen for Shiga toxin inhibitors: cycloheximide protein synthesis inhibition; max response, %; cell reporter, cycloheximide protein synthesis inhibition counterscreen; actives 12% (n = 300,000); AID 2314; in the data active means max response mostly above about 13%, no sharp cut-off; inactive means mostly below about 14%; further: read at 38.3 µM for the half of the compounds with a filed dose; 0% is about no effect
LmPK inh – LmPK (Leishmania mexicana) enzyme inhibition; Q27686; purified LmPK, Kinase-Glo ATP luminescence, 1 h; Potency, µM (series often up to 57.5 µM), for inactives: top-dose activity change, negative = inhibition, usual class: inhibitors; actives 0.37% (n = 290,000); further: potency means the concentration at half of the fitted maximal effect; on the % scale 0 is the no-effect control and ±100 the full control effect
Target sequence (Q27686 whole entry, looked up): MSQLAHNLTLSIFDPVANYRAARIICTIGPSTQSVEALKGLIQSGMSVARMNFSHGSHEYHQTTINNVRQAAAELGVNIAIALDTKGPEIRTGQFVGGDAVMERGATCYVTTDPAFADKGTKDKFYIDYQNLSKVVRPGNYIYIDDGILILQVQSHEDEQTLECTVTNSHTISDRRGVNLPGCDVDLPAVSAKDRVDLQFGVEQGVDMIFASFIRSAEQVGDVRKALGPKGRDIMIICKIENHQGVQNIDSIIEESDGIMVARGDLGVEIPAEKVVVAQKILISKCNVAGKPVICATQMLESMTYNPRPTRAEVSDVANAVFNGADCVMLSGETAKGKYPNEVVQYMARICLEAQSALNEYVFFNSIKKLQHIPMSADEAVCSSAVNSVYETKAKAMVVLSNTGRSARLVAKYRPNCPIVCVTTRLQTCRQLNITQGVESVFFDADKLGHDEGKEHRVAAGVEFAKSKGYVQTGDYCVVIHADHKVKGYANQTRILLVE
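Screened at intermediate enzyme activity to detect both inhibitors and activators: LmPK at 0.1 nM, with a 0.5 nM enzyme column as activation reference. PEP 0.5 mM, ADP 0.1 mM; ATP detected by luminescence after 1 h.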
Tb PYK inh – T. brucei pyruvate kinase inhibition; Q57TT1; TbPYK enzyme, Kinase-Glo Plus ATP luminescence, 45 min; Potency, µM (top dose mostly 76.8 µM), without a hit: top-dose activity, negative = inhibition, most hits filed as inhibitors; actives 0.12% (n = 410,000); AID 624173; further: potency means the concentration at half of the fitted maximal effect; on the % scale 0 is the no-effect control and ±100 the full control effect; nearly all actives have a fitted effect of over 50% in size
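Luminescent Kinase-Glo Plus end-point after 45 min room-temperature reaction of T. brucei pyruvate kinase started with 130 uM ADP (final). Buffer TEA 50 mM pH 7.2 with KCl, MgCl2, BSA, Tween-20; titration-based qHTS with fitted concentration-effect curves.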
Shiga inhibitor – blocks Shiga toxin action in Vero cells | Vero cells, Shiga toxin protein synthesis inhibition reporter | inhibition, % at 38.7 µM | actives 9.2% (n = 290,000); in the data active means inhibition mostly above about 28%, no sharp cut-off; inactive means mostly below about 43%; further: 0% is about no effect
RE007 growth inh – less growth of the S. pombe RE007 Vpr strain | S. pombe RE007 Vpr strain, BacTiter-Glo ATP luminescence, 24 h | Potency, µM (series often up to 92.2 µM), for the others: at the highest dose activity change, negative = less growth, usual class: inhibitors | actives 0.21% (n = 360,000); active means well fitted falling curve with a large enough effect; inconclusive means small, poorly fitted or top-dose-only effect; inactive means no such curve, though single readings can be large or run the other way; further: potency means the concentration at half of the fitted maximal effect; on the % scale 0 is the no-effect control and ±100 the full control effect; nearly all actives have a fitted effect of over 50% in size
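Fission yeast RE007 carrying one integrated HIV-1 vpr copy, seeded at OD 0.01 in PMG+AL medium with 23 nL pinned compound. Grown 24 h at 30 degrees; viability read by BacTiter-Glo luminescence after 5 min.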
Giardia FBPA inh – inhibitors of Giardia lamblia fructose-1,6-bisphosphate aldolase; A8B2U2; purified Giardia FBPA; Potency, µM (highest dose often 59.6 µM), for the others: at the highest dose activity, negative = inhibition, most hits filed as inhibitors; actives 0.71% (n = 290,000); further: potency means the concentration at half of the fitted maximal effect; on the % scale 0 is the no-effect control and ±100 the full control effect; nearly all actives have a fitted effect of over 55% in size
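Giardia FBPA (40 nM reagent) was preincubated 10 min at RT with compound (up to 57.5 uM final), then substrate plus GAPDH/TPI/NAD/arsenate coupling system with diaphorase/resazurin was added; resorufin fluorescence (525/598 nm) was read after 20 min.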
* = called active by the depositor; ? = inconclusive; . = no result given; + = active, no number; [ ] = dose if it differs, or a comment. The full list was thinned out, with hits kept by preference. Unless noted, the call rests on the fitted dose curve; in most records, active means well fitted curve in the direction sought with a large enough effect; inconclusive means small, poorly fitted or top-dose-only effect, or another doubt; inactive means no such curve, though single readings can be large; an effect the other way counts as inactive or inconclusive.

SMILES	Cycloheximide cs	LmPK inh	Tb PYK inh	Shiga inhibitor	RE007 growth inh	Giardia FBPA inh
Cc1ccc2nc3c(nc2c1)-c1ccccc1C3=O	20*	4%	-10%	32*	?	6%
COc1ccc2nc(-c3ccccc3)[nH]c2c1	57*	16µM*	-22%	73*	?	?
C/C(CCC(=O)OC[C@@H]1O[C@H](C#Cc2ccccc2)C=C[C@@H]1Oc1ccc(C)cc1)=N/O[C@@H](C)CN1CCCc2nc(C)c(C)cc21	.	.	.	.	.	1%[12.9 µM]
CCCc1nn2c(=O)cc(COC(=O)c3ccc(NC(=O)COc4ccccc4F)cc3)nc2s1	.	.	1%	.	.	.
CCc1ccccc1N(C)C(=O)C1CCCN(c2ncnc3c2nc2n3CCCCC2)C1 (stereo not given)	.	.	2%	.	.	.
Cc1ccc(OCC(=O)NCC2CCCO2)c(C)c1 (stereo not given)	39*	2%	2%	34	?	2%
O=C(COC(=O)CCc1nc2ccccc2s1)Nc1nc(-c2ccccc2)cs1	18*	3%	7%	47*	0%	-4%
CCc1cccc(C)c1NC(=O)CN1C(=O)c2ccccc2Sc2ncccc21	.	.	2%	.	.	.
Cc1ccc(C)c(NC(=O)c2ccccc2O)c1	22*	-2%	?	54	-3%	-1%
Cc1cccc2c(N=Nc3ccccc3)c(O)[nH]c12	65*	-1%	6%	57*	1%	-2%
CC(CN1CCOCC1)OC(=O)c1ccccc1Br (stereo not given)	25*	4%	-8%	46	10%	-18%
COc1ccccc1CNC(=O)C1CCN(c2nc3ccc(Cl)cc3[nH]2)CC1	.	.	5%[15.4 µM]	.	.	.
CCCc1ccc2oc(C(=O)N(C)Cc3ccn[nH]3)c(C)c2c1	48*	8%	-6%	65*	5%	7%
Cc1cc(C)c2c(N)c(C(=O)c3cccc(Cl)c3)sc2n1	-1	4%	-9%	-5	25%	-2%
COC(=O)c1cc2c(ccn2-c2ccc(F)cc2)n1Cc1ccc(OC(C)=O)cc1	59*	4%	-5%	122*	-4%	2%
CN(C(=O)c1ccncc1)c1nnc(-c2ccccn2)s1	35*	4%	7%	75	-1%	0%
Cc1ccccc1OCCCCn1c(CO)nc2ccccc21	-3	8%	4%	-3	-6%	6%
CC(C)CCNC(=O)C1CCN(Cc2cccc(OCc3ccccc3)c2)CC1	6	-5%	-19%	6	-8%	25%
N=C1c2ccccc2CN1NC(=O)c1ccccc1	7	-1%	1%	37	-14%	-2%
CC(C)n1nnc(-c2ccc(OCc3ccccc3F)cc2)n1	26*	-3%	-11%	.	-23%	2%
CCCc1sc(N/N=C/c2ccccn2)nc1-c1ccc(F)cc1	25*	1%	-17%	52*	?	-17%
CCOC(=O)C1(Cc2ccccc2Cl)CCN(C(=O)c2cnccn2)CC1	50*	-5%	0%	94*	-5%	-3%
CCc1ccc(NC(=O)CSC2=Nc3ccccc3C3=NC(CC(=O)NCc4ccc5c(c4)OCO5)C(=O)N23)cc1 (stereo not given)	.	.	-2%	.	.	.
CC(C)NC(=O)N1CC2(CCN(C(=O)c3ccncc3)CC2)C1	.	.	0%	.	.	-1%
N/C(=N\NS(=O)(=O)c1ccccc1)c1ccccn1	.	.	2%	.	54%	.
COc1ccc(C(=O)c2ccc(CC#N)s2)cc1	24*	2%	-2%	68*	-4%	-1%
CC(=O)Nc1ccc(C(=O)Nc2ccc3c(c2)OCCO3)cc1	27*	-1%	3%	42*	13%	1%
Cc1ccc(NC(=S)NCCc2ccccc2)nc1	25*	3%	-29%	76*	-8%	-3%
O=C(Cn1ncc2c3ccccc3n(Cc3ccccc3)c2c1=O)N1CCC2(CC1)OCCO2	29*	2%	.	30	.	-9%
CCc1ccc(OCc2ccc(C(=O)OC)o2)cc1	67*	-4%	1%	154*	-3%	9%

High-throughput results (PubChem BioAssay)
